# Experimental data from the supplement of paper PMC8253809.
# How the values were obtained:
# Test in all cases: growth inhibition (% activity, log2 RLU normalised to DMSO / staurosporine); higher = more growth inhibition
# Conditions in all cases: 33 µM
# DIPGX29 = test system: DIPGX29 (H3.3 K27M diffuse intrinsic pontine glioma line)
# In short: (§1)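 On Geltrex-coated 384-well plates, pHGG cell lines and H9-derived neural stem cells were grown with approved drugs pinned in at a single final concentration of about 33 μM, in triplicate, for 7 days at 37 °C, 5% CO2. Per-plate normalisation of log2-transformed CellTiter-Glo luminescence to % activity between solvent and positive control wells followed. Each growth-inhibition value is the median over the replicates.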
# DIPGX37 = test system: DIPGX37 (H3.3 K27M diffuse intrinsic pontine glioma line)
# In short: as §1
# DIPGX7 = test system: DIPGX7 (H3.3 K27M diffuse intrinsic pontine glioma line)
# In short: as §1
# DIPGX9 = test system: DIPGX9 (diffuse intrinsic pontine glioma line)
# In short: as §1
# HGGX39 = test system: HGGX39 (paediatric high-grade glioma line)
# In short: as §1
# HGGX6 = test system: HGGX6 (H3.3 G34R paediatric high-grade glioma line)
# In short: as §1
# HNSC = test system: HNSC
# In short: as §1
# SUDIPGIV = test system: SUDIPGIV (diffuse intrinsic pontine glioma line)
# In short: as §1
# SUDIPGVI = test system: SUDIPGVI (diffuse intrinsic pontine glioma line)
# In short: as §1
# SUDIPGXIII = test system: SUDIPGXIII (diffuse intrinsic pontine glioma line)
# In short: as §1
Structure (SMILES),growth inhibition (DIPGX29) [%],growth inhibition (DIPGX37) [%],growth inhibition (DIPGX7) [%],growth inhibition (DIPGX9) [%],growth inhibition (HGGX39) [%],growth inhibition (HGGX6) [%],growth inhibition (HNSC) [%],growth inhibition (SUDIPGIV) [%],growth inhibition (SUDIPGVI) [%],growth inhibition (SUDIPGXIII) [%]
CCCCCCCCCCCCCCCC(=O)O[C@@H]1[C@@H](O)[C@@H](O)[C@@H]([C@H](NC(=O)[C@@H]2C[C@@H](CCC)CN2C)[C@H](C)Cl)O[C@@H]1SC,0.38,-0.882,0.64,-0.0578,2.42,2.01,-1.46,1.12,0.759,-0.501
Cc1cc(N)c2ccccc2[n+]1CCCCCCCCCC[n+]1c(C)cc(N)c2ccccc21,39.6,46.2,35.4,41.1,55.5,36.2,57.8,50,50.9,52.5
CCn1cc(C(=O)O)c(=O)c2cnc(N3CCCC3)nc21,-2.15,-2.01,-0.632,-0.749,-1.43,0.0128,-2.86,-0.463,-0.722,-2.7
CC(C)CN(C[C@@H](O)[C@H](Cc1ccccc1)NC(=O)O[C@H]1CCOC1)S(=O)(=O)c1ccc(N)cc1,-0.715,-0.112,-0.0284,-0.297,-0.345,-0.047,-1.76,-2.74,-1.11,0.567
C#Cc1cccc(Nc2ncnc3cc(OCCOC)c(OCCO)cc23)c1,6.22,3.87,4.89,4.84,9.77,9.46,31.8,-3.74,2.81,0.549
O=P(O)(O)C(Cl)(Cl)P(=O)(O)O,0.766,-0.716,0.292,1.96,2.08,-0.402,0.239,0.894,2.08,-0.0137
CN1CCN(CCCN2c3ccccc3Sc3ccc(C(F)(F)F)cc32)CC1,14.9,0.958,12.3,0.94,7.39,8.55,9.67,4.53,-3.52,0.946
Nc1nc(=O)n([C@@H]2CS[C@H](CO)O2)cc1F,0.68,3.05,1.33,1.75,1.6,0.276,0.206,-0.429,2.25,-2.25
COc1ccc(CNc2nc(N3CCC[C@H]3CO)ncc2C(=O)NCc2ncccn2)cc1Cl,-1.4,-6.17,-0.329,-0.502,-0.964,-0.0101,-2.71,-1.36,-2.1,-0.559
Cc1cc(NS(=O)(=O)c2ccc(N)cc2)no1,-4.18,-1.05,-1.62,-1.67,-2.37,-4.13,1.76,-3.28,-3.16,-0.124
